# Source: PubChem
# The full list was thinned out, with hits kept by preference.
# IDE exosite inh = exo-site inhibitors of human insulin-degrading enzyme | hit rate 6.3% among 17,000 | P14735 | purified IDE, FL-6b probe fluorescence polarization; active compounds read low | z-score at 20 µM | AID 1259349;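 active means z-score of -3 or lower, meaning strong loss of probe binding signal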;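 further: His-tagged human IDE residues 42-1019 made in E. coli with 30 nM FL-6b probe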
# Active calls of the source: *; ! = not confirmed by another sample.
SMILES,IDE exosite inh
O=C(Nc1ccccc1F)N1CCCCN2[C@H](CO)[C@H](c3ccc(C4=CCCC4)cc3)[C@H]2C1,2.11
N#Cc1cccc(-c2ccc(C3[C@@H]4CN(C(=O)c5ccccn5)C[C@H]3N4)cc2)c1 (stereo partly drawn),0.893
O=C(c1ccncc1)N1CCCCN2[C@H](C1)[C@@H](c1ccc(-c3ccccc3)cc1)[C@@H]2CO,-0.181
COc1ccc(S(=O)(=O)N2C[C@@H](O)COC[C@@H]3O[C@@H](CC(=O)N[C@H]4CCN(Cc5ccccc5)C4)CC[C@H]32)cc1,-0.732
Cc1cccc(-c2ccc([C@H]3[C@@H](CO)N4CCCCN(S(=O)(=O)c5cn(C)cn5)C[C@@H]34)cc2)c1,0.53
CN(C)C(=O)c1cccc(-c2ccc([C@@H]3[C@@H](C#N)N(C(=O)C4CC4)[C@H]3CO)cc2)c1,0.867
CC(=O)N1CC(=O)N2[C@H](CO)[C@H](c3ccc(-c4ccc(C#N)cc4)cc3)[C@@H]2C1,1.45
COc1ccc(-c2ccc([C@@H]3[C@H](CO)N4C(=O)CN(C(=O)NC(C)C)C[C@@H]34)cc2)cc1,-0.3
COc1cccc(-c2ccc([C@@H]3[C@@H](CO)N4CCCCN(CC5CC5)C[C@H]34)cc2)c1,-1.76
CN(C)C(=O)C[C@H]1CC[C@@H]2[C@H](COC[C@H](O)CN2S(=O)(=O)c2ccccc2Cl)O1,0.505
COc1ccc(NC(=O)N2CCCCN3[C@H](CO)[C@@H](c4ccc(C5=CCCCC5)cc4)[C@H]3C2)cc1,4.14
O=C(c1cccc(F)c1)N1CC(=O)N2[C@@H](CO)[C@@H](c3ccc(C#Cc4ccc(F)cc4)cc3)[C@@H]2C1,-0.896
COc1cccc(-c2ccc([C@H]3[C@H](CO)N4C(=O)CN(C(=O)C5CCOCC5)C[C@@H]34)cc2)c1,-1.85
O=C(c1cccc(F)c1)N1CC(=O)N2[C@@H](CO)[C@H](c3ccc(-c4ccccc4)cc3)[C@@H]2C1,2.42
COc1cccc(C#Cc2ccc([C@H]3[C@@H](CO)N4C(=O)CN(C(=O)C5CC5)C[C@H]34)cc2)c1,-9.46*
COc1cccc(C(=O)Nc2ccc3c(c2)C(=O)N(C)[C@@H]2CC[C@H](CC(=O)NCc4ccc(F)cc4)O[C@@H]2CO3)c1,0.742
OC[C@H]1[C@@H](c2ccc(/C=C/c3ccccc3)cc2)[C@H]2CN(Cc3ccncc3)CCCCN21,-5.74*
N#C[C@@H]1[C@H](c2ccc(C#Cc3ccccc3F)cc2)[C@@H](CO)N1C(=O)C1CCC1,-4.83*
C/C=C/c1ccc([C@@H]2[C@@H](CO)N3C(=O)CN(C(=O)Cc4cccnc4)C[C@H]23)cc1,1.12
Cc1cccc(-c2ccc([C@H]3[C@H](CO)N4CCCCN(Cc5cncnc5)C[C@@H]34)cc2)c1,-7.37*
CN1c2ccc(-c3ccccc3)cc2[C@@H]2[C@@H](CCN2C(=O)NC2CCCCC2)[C@@H]1CO,-0.532
CN(C)C(=O)c1ccc(-c2ccc(C3[C@@H]4CN(C(=O)c5cnccn5)C[C@H]3N4)cc2)cc1 (stereo partly drawn),2.21
COCC(=O)N1CC(=O)N2[C@@H](CO)[C@@H](c3ccc(-c4ccccc4C)cc3)[C@@H]2C1,-12.8*
COc1cccc(CN2C[C@@H]3N[C@H](C2)C3c2ccc(-c3ccncc3)cc2)c1 (stereo partly drawn),1.78
C[C@H](CO)N1C[C@H](C)[C@@H](CN(C)S(=O)(=O)c2ccc(Cl)cc2)Oc2c(NC(=O)Nc3ccc(F)cc3)cccc2C1=O,0.302
SMILES,IDE exosite inh
COc1ccccc1C#Cc1ccc([C@@H]2[C@@H](C#N)N(C(=O)C3CCCCC3)[C@H]2CO)cc1,-7.99*
N#C[C@H]1[C@@H](c2ccc(C#Cc3ccccc3F)cc2)[C@@H](CO)N1C(=O)C1CCC1,0.334
Cc1ccccc1-c1ccccc1[C@H]1[C@@H](C#N)N(C(=O)c2ccc(F)cc2)[C@H]1CO,0.0921
N#C[C@H]1[C@@H](c2ccc(-c3ccccc3F)cc2)[C@H](CO)N1C(=O)C1CCC1,-0.675
COc1cccc(-c2ccc([C@H]3[C@H](C#N)N(C(=O)Cc4ccncc4)[C@H]3CO)cc2)c1,-2.73
N#C[C@@H]1[C@H](c2ccc(-c3ccccc3F)cc2)[C@H](CO)N1C(=O)Cc1ccccc1,-0.0185
COc1ccccc1-c1ccc([C@@H]2[C@@H](CO)N(C(=O)C3CCOCC3)[C@H]2C#N)cc1,-10.5*
COCC(=O)N1[C@H](C#N)[C@H](c2ccccc2-c2cccc(C)c2)[C@@H]1CO,-0.136
CCC(=O)N1[C@H](CO)[C@H](c2ccc(C3=CCCC3)cc2)[C@@H]1CNC1CCCCC1,0.00778
O=C(c1cnccn1)N1CC(=O)N2[C@H](CO)[C@@H](c3ccc(-c4ccc(F)cc4)cc3)[C@@H]2C1,2.62
CCCC#Cc1ccc([C@H]2[C@H](CO)N3C(=O)CN(C(=O)Nc4ccccc4)C[C@@H]23)cc1,2.16
CC(C)NC(=O)N1CCCCN2[C@H](C1)[C@H](c1ccc(C#Cc3ccccc3F)cc1)[C@@H]2CO,-9.59*
COc1cccc(C(=O)Nc2ccc3c(c2)C(=O)N(C)[C@H]2CC[C@@H](CC(=O)NCc4ccc(F)cc4)O[C@H]2CO3)c1,-2.93
O=S(=O)(c1cccs1)N1CCCCN2[C@@H](CO)[C@H](c3ccc(Br)cc3)[C@@H]2C1,2.04
O=C(C1CCCCC1)N1CC(=O)N2[C@@H](CO)[C@H](c3ccc(C#Cc4cccc(F)c4)cc3)[C@@H]2C1,0.212
COc1cccc(-c2ccc([C@@H]3[C@@H](CO)N4C(=O)CN(C(=O)C5CC5)C[C@H]34)cc2)c1,-5.23*
COCC(=O)N1[C@@H](C#N)[C@H](c2ccc(C#Cc3ccccc3F)cc2)[C@@H]1CO,-4.31*
Cc1ccccc1-c1ccc([C@H]2[C@H]3CN(C(=O)c4cccnc4)CCCCN3[C@H]2CO)cc1,0.895
Cc1ccccc1-c1ccc([C@@H]2[C@H](CO)N3C(=O)CN(C(=O)NC4CCCC4)C[C@@H]23)cc1,-8.13*
COCC(=O)N1CC(=O)N2[C@H](CO)[C@H](c3ccc(C#CCc4ccccc4)cc3)[C@H]2C1,-2.9
CCN(C[C@H]1[C@H](c2ccccc2)[C@@H](CO)N1C(C)=O)C(=O)c1ccccn1,2.9
CCC(=O)N1CC(=O)N2[C@H](CO)[C@@H](c3ccc(C#CCc4ccccc4)cc3)[C@@H]2C1,-0.778
CN(C)C(=O)C[C@@H]1CC[C@H]2[C@@H](COC[C@@H](O)CN2C(=O)C2CCOCC2)O1,-0.243
O=C(c1ccccn1)N1CC(=O)N2[C@@H](CO)[C@H](c3ccc(C#CCc4ccccc4)cc3)[C@@H]2C1,-1.05
N#C[C@@H]1[C@@H](c2ccc(-c3cccc(F)c3)cc2)[C@H](CO)N1C(=O)c1cccnc1,0.156
SMILES,IDE exosite inh
Cc1ccccc1-c1ccc(C2[C@H]3CNC[C@@H]2N3S(=O)(=O)c2cccc(F)c2)cc1 (stereo partly drawn),-3.39*!
O=C(C[C@@H]1CC[C@@H]2[C@H](COC[C@@H](O)CN2C(=O)c2ccccc2F)O1)NCc1ccc(Cl)c(Cl)c1,-0.266
OC[C@H]1[C@@H](c2ccc(C#Cc3ccccc3)cc2)[C@H]2CN(Cc3cncnc3)CCCCN21,-0.515
CNC[C@@H]1Oc2ccc(N)cc2CC(=O)N([C@H](C)CO)C[C@H]1C,0.804
O=C(NC[C@@H]1N[C@@H](CO)[C@H]1c1ccccc1)C1CCCC1,2.3
O=C(C1CC1)N1CC(=O)N2[C@@H](CO)[C@H](c3ccc(C#CCc4ccccc4)cc3)[C@@H]2C1,-0.585
CC(C)(C)S(=O)N1Cc2cc(C(=O)NCc3ccc(Oc4ccccc4)cc3)nc(-c3cccc(C#CCC4CCCC4)c3)c2[C@@H]1CCO (stereo partly drawn),3.12
O=C(c1cccc(F)c1)N1CC(=O)N2[C@H](C1)[C@@H](c1ccc(C3=CCCC3)cc1)[C@@H]2CO,0.831
